The values that follow come from PubChem BioAssay (NCI).

This experiment is described as follows: NCI Yeast Anticancer Drug Screen. Data for the CLN2oe strain (AID 163).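 Also: 0% = growth of vehicle-only control cultures.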 The conditions noted are these: S. cerevisiae CLN2oe strain, stronger effect = higher value. The protocol:
Growth inhibition of yeast strains with defined genetic alterations is measured as a screen for potential anti-cancer activity. Selected strains with alterations in DNA damage repair or cell cycle control were exposed to compounds and growth inhibition was measured relative to vehicle treated controls. The strain used in this assay is CLN2oe

About 79,000 compounds went through this panel and 15% of them were active in at least one assay; those are over-represented in the sample as a whole. The source made the active and inactive calls. Rule as the data show it: active = growth inhibition above about 70%; inactive = the rest.

Consider `CN1CCN(c2ccc3nc(-c4ccc5nc(-c6ccc(O)cc6)[nH]c5c4)[nH]c3c2)CC1`, for which the growth inhibition is 9% (inactive) (at 1.2 µM); 6% (inactive) (at 3.7 µM); 97% (active) (at 11.0 µM); 98% (active) (at 33.0 µM); 98% (active) (at 100.0 µM).
With `CCCCCC(=O)C(C)(c1nc2n(c1O)/C(=N/C(=O)Nc1ccc(Cl)cc1)N=N2)c1nc2n(c1O)/C(=N/C(=O)Nc1ccc(Cl)cc1)N=N2`, the growth inhibition is, setting by setting: (at 1.2 µM) -5% (inactive); (at 3.7 µM) -8% (inactive); (at 11.0 µM) -5% (inactive); (at 33.0 µM) 2% (inactive); (at 100.0 µM) 27% (inactive).
In the case of `CN(C)c1ccc(C(c2ccc(Cl)cc2)c2ccc(N(C)C)cc2)cc1`, the growth inhibition (at 1.2 µM) was -14% (inactive); the growth inhibition (at 3.7 µM) is 26% (inactive); the growth inhibition (at 11.0 µM) is 26% (inactive); the growth inhibition (at 33.0 µM) was 87% (active); the growth inhibition (at 100.0 µM) was 78% (active).
Consider `O=C1c2ccccc2C(=O)C1C(c1ccc(F)cc1)C1C(=O)c2ccccc2C1=O`, for which the growth inhibition is, setting by setting: (at 1.2 µM) 6% (inactive); (at 3.7 µM) 0% (inactive); (at 11.0 µM) -1% (inactive); (at 33.0 µM) 34% (inactive); (at 100.0 µM) 86% (active).
Consider `Nc1ccc2ncc(Nc3ccc(Cl)c(Cl)c3)nc2c1`, for which the growth inhibition reads like this: (at 1.2 µM) -17% (inactive); (at 3.7 µM) -6% (inactive); (at 11.0 µM) 69% (inactive); (at 33.0 µM) 97% (active); (at 100.0 µM) 97% (active).
For the molecule `[Cl][Pt+2][Cl].[NH-]CC1(C[NH-])CCCCC1`, the growth inhibition (at 1.2 µM) was -5% (inactive); the growth inhibition (at 3.7 µM) was 14% (inactive); the growth inhibition (at 11.0 µM) was 62% (inactive); the growth inhibition (at 33.0 µM) was 98% (active); the growth inhibition (at 100.0 µM) is 98% (active).
As for `CN(NC(=O)/C(=C/C=C/c1ccccc1)NC(=O)c1ccccc1)C1=C(Cl)C(=O)[N+](c2ccccc2)=CC1`, the growth inhibition reads like this: (at 1.2 µM) -1% (inactive); (at 3.7 µM) 5% (inactive); (at 11.0 µM) 19% (inactive); (at 33.0 µM) 40% (inactive); (at 100.0 µM) 44% (inactive).
The corresponding values for `O=C(CSS(=O)(=O)O)c1ccccc1` are -5% (inactive), -14% (inactive), -11% (inactive), 2% (inactive) and 28% (inactive).
